According to PubChem BioAssay (Tox21):
Results filed as inconclusive are left out. Calls of active or inactive are those of the source. Unless noted, calls follow the shape of the full dose curve.

Tests used:
[1] = Nuclear factor erythroid 2-related factor 2/antioxidant responsive element (Nrf2/ARE) small molecule agonists: qHTS cell viability counter screen in human keratinocytes (AID 1919968; active = well fitted curve in the direction sought with a large enough effect in the repeat runs; an effect the other way counts as inactive or inconclusive; also: nearly all actives have a fitted effect of over 55% in size; also: potency is read from the fitted curve at half-maximal effect)
Method in brief: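 Parallel cytotoxicity read: KeratinoSens HaCaT cells, compound treatment 23 h, viability by CellTiter-Fluor fluorescence 1 h post-reagent.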

[2] = Nuclear factor erythroid 2-related factor 2/antioxidant responsive element (Nrf2/ARE) small molecule agonists: luciferase reporter gene qHTS assay in human keratinocytes (AID 1919969); also: nearly all actives have a fitted effect of over 35% in size; also: potency is read from the fitted curve at half-maximal effect
[3] = target: Gonadotropin-releasing hormone receptor (Homo sapiens) (UniProt P30968); assay: Human gonadotropin-releasing hormone receptor (GnRHR) small molecule agonists, calcium flux assay in GnRHR-HEK293 cells (AID 1920063); also: nearly all actives have a fitted effect of over 35% in size
Sequence of Gonadotropin-releasing hormone receptor (Homo sapiens) (P30968 whole entry, looked up): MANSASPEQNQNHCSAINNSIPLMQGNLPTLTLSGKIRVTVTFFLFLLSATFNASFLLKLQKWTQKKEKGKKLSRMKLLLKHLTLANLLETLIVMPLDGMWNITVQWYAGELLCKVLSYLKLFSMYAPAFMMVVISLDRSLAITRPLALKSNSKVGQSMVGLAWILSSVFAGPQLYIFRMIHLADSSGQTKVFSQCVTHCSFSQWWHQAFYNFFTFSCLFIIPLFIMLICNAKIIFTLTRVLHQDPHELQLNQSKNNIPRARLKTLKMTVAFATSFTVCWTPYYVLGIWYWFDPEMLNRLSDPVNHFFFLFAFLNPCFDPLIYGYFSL
Method in brief: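 Calcium flux, agonist mode, human GnRHR stably integrated in HEK293; dye 1 h at 37 C before compound; Ex/Em=480/540 kinetic read, 3 min; 15 concentrations, triplicate.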

[4] = target: KiSS-1 receptor (Homo sapiens) (UniProt Q969F8); assay: Human kisspeptin (KISS1R) small molecule agonists, calcium flux assay in KISS1R-HEK293 cells (AID 1920064; active = well fitted curve in the direction sought with a large enough effect in the repeat runs; an effect the other way counts as inactive or inconclusive)
Sequence of KiSS-1 receptor (Homo sapiens) (Q969F8 whole entry, looked up): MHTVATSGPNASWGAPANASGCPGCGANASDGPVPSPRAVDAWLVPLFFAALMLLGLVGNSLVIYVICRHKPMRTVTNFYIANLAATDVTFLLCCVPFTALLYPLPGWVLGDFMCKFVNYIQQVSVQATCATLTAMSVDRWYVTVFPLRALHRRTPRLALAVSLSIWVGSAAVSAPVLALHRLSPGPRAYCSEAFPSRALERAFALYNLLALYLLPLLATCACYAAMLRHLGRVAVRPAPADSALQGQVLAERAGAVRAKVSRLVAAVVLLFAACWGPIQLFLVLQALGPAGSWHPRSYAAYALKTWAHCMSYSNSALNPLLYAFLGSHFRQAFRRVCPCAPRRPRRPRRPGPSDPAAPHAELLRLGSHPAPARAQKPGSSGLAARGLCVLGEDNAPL
Method in brief: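 Triplicate 15-concentration series were applied to dye-loaded human KISS1R HEK293 cells, and agonist-evoked calcium fluorescence was captured for 3 min.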

[5] = G protein-coupled receptor (GPCR) small molecule agonists, calcium flux assay: HEK293 wild type cell line counter screen (AID 1920065)
Method in brief: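 Non-specific calcium responders were flagged by adding DMSO-dissolved compounds to dye-loaded cells and reading 480/540 nm fluorescence each second for 3 min; ATP served as positive control.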

[6] = p53 small molecule agonists, cell-based qHTS assay with human liver microsomes (AID 1963577);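 also: p53 response element beta-lactamase reporter cells with liver microsomes plus NADPH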
Method in brief: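 With metabolic activation: human liver microsomes (0.5 mg/mL final) plus NADPH (0.5 mg/mL final) added alongside compounds to p53RE-bla cells; 16 h 37 C exposure; beta-lactamase read by LiveBLAzer fluorescence.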

[7] = p53 small molecule agonists, cell-based qHTS assay with rat liver microsomes: qHTS cell viability counter screen (AID 1963580); also: nearly all actives have a fitted effect of over 45% in size
Method in brief: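 Counter screen for cytotoxicity under metabolic activation: rat liver microsomes and NADPH, 0.5 mg/mL final each, added with compounds to p53RE-bla HCT-116 cells; 16 h at 37 C, then ATP luminescence read.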

[8] = p53 small molecule agonists, cell-based qHTS assay: qHTS cell viability counter screen (AID 1963581); also: nearly all actives have a fitted effect of over 45% in size
Method in brief: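 Multiplexed with the reporter read, a CellTiter-Glo step (30 min, room temperature) gauges ATP-based viability of HCT-116 p53RE-bla cells after 16 h compound incubation at 37 C.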

[9] = p53 small molecule agonists, cell-based qHTS assay (AID 1963582; active = well fitted activation curve with a large enough effect in the signal ratio in the repeat runs, not every such curve was filed as active; the % refers to the signal ratio)
Method in brief: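 Beta-lactamase reporter cells (p53RE-bla) treated with compounds for 16 h at 37 C; FRET substrate, 2 h, room temperature; fluorescence intensity.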

[10] = target: 5-hydroxytryptamine receptor 2A (Homo sapiens) (UniProt P28223); assay: 5-hydroxytryptamine receptor 2A (HTR2A) small molecule antagonists, cell-based qHTS assay (AID 1963586); also: nearly all actives have a fitted effect of over 45% in size; also: potency is read from the fitted curve at half-maximal effect
Sequence of 5-hydroxytryptamine receptor 2A (Homo sapiens) (P28223 whole entry, looked up): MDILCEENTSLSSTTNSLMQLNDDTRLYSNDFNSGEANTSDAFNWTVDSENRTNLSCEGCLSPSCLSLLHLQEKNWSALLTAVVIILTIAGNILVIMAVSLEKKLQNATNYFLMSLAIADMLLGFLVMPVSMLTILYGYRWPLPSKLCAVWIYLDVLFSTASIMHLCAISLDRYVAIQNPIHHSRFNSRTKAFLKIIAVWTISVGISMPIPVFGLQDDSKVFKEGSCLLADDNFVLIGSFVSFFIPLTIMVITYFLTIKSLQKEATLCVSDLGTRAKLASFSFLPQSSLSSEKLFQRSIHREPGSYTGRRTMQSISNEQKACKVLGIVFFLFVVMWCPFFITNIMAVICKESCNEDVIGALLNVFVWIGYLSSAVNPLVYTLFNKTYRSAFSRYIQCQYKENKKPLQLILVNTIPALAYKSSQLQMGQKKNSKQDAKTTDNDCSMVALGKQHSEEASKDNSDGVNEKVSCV
Method in brief: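 CHO cells stably expressing human HTR2A were plated for 18 h at 37 C, then loaded with calcium dye for 1 h. Compounds were preincubated 5 min at room temperature before DOI (4 nM solution) was added. Kinetic fluorescence was read for 3 min.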

[11] = target: 5-hydroxytryptamine receptor 2A (Homo sapiens) (UniProt P28223); assay: 5-hydroxytryptamine receptor 2A (HTR2A) small molecule agonists, cell-based qHTS assay (AID 1963587); also: nearly all actives have a fitted effect of over 30% in size
Method in brief: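 HTR2A-CHO cells, plated 18 h at 37 C/5% CO2, dye-loaded 1 h at 37 C; compounds in DMSO added by pin tool (agonist mode). Intracellular calcium flux read as kinetic fluorescence on FDSS over 2 min at 1 s intervals.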

[12] = target: Muscarinic acetylcholine receptor M1 (Homo sapiens) (UniProt P11229); assay: Cholinergic receptor muscarinic 1 (CHRM1) small molecule antagonists, cell-based qHTS assay (AID 1963588); also: nearly all actives have a fitted effect of over 40% in size; also: potency is read from the fitted curve at half-maximal effect
Sequence of Muscarinic acetylcholine receptor M1 (Homo sapiens) (P11229 whole entry, looked up): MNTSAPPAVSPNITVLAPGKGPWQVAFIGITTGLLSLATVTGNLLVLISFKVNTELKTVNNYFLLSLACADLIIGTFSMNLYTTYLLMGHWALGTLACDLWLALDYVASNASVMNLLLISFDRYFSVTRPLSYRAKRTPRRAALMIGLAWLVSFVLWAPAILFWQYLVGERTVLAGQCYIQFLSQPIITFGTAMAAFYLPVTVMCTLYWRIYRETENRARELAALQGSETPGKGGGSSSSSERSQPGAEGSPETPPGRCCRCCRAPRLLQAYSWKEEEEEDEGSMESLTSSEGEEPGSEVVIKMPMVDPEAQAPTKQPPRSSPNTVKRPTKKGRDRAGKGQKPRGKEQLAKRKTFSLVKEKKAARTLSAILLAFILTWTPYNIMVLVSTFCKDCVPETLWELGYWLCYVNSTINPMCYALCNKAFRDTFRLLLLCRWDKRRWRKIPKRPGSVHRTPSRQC
Method in brief: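 Compounds were tested at 15 concentrations in three independent runs. Dye-loaded CHRM1-CHO cells were exposed 5 min at room temperature before stimulation by acetylcholine added at 50nM. Intracellular calcium was read kinetically on FDSS for 3 min.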

[13] = target: Muscarinic acetylcholine receptor M1 (Homo sapiens) (UniProt P11229); assay: Cholinergic receptor muscarinic 1 (CHRM1) small molecule agonists, cell-based qHTS assay (AID 1963589); also: nearly all actives have a fitted effect of over 35% in size
Method in brief: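 qHTS, 15-point titration, 3 independent runs: compounds pin-transferred onto dye-loaded CHRM1-CHO cells (human M1), calcium fluorescence followed every second to detect agonism.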

[14] = cAMP Responsive Elements (CRE) small molecule agonists, cell-based qHTS assay (AID 1963590)
Method in brief: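 Quantitative HTS for CRE agonists: HEK 293T CRE-bla cells, overnight plating, 3 h compound incubation at 37 C/5% CO2, then 2 h room-temperature LiveBLAzer B/G FRET substrate loading.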

[15] = target: Beta-2 adrenergic receptor (Homo sapiens) (UniProt P07550); assay: Adrenergic beta2 receptor (ADRB2) small molecule antagonists, cell-based qHTS assay (AID 1963592); also: series mostly up to about 92 µM; nearly all actives have a fitted effect of over 50% in size
Sequence of Beta-2 adrenergic receptor (Homo sapiens) (P07550 whole entry, looked up): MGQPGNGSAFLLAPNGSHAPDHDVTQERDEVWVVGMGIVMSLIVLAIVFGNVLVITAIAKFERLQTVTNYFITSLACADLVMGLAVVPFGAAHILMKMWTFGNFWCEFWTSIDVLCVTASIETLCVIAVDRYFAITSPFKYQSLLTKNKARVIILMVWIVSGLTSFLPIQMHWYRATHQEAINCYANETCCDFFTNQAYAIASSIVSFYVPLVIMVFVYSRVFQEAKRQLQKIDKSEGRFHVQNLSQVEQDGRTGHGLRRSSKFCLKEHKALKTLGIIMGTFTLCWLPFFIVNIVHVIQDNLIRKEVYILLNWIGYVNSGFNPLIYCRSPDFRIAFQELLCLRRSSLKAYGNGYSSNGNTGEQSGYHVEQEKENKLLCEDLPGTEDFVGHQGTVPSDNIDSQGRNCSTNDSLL
Method in brief: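 Assay format: CHO-ADRB2 cells, 18-20hr seeding at 37C/5% CO2, then compound plus 1nM isoproterenol agonist mix for 0.5hr RT. Homogeneous time-resolved fluorescence cAMP detection after 1hr, expressed as 665/615 nm ratio.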

[16] = target: D(2) dopamine receptor (Homo sapiens) (UniProt P14416); assay: Dopamine D2 receptor (DRD2) small molecule agonists, cell-based qHTS assay (AID 1963594); also: nearly all actives have a fitted effect of over 35% in size
Sequence of D(2) dopamine receptor (Homo sapiens) (P14416 whole entry, looked up): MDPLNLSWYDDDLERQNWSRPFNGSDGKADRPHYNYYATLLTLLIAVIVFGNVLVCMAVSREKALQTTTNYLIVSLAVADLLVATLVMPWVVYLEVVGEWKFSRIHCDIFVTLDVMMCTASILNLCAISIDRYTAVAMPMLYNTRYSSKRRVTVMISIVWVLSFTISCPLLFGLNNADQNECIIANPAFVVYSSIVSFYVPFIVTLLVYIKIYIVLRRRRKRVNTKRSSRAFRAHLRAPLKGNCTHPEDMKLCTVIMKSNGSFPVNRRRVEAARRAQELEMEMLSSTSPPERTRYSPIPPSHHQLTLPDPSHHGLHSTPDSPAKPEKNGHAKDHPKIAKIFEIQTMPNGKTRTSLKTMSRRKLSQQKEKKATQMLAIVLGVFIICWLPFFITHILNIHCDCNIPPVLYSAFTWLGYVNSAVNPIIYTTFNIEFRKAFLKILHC
Method in brief: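 HEK293 cells stably expressing DRD2 were cultured 24 h at 37 C, then given Ro20-1724 (0.1 mM final) and compounds for 10 min at room temperature. NKH477 (200nM) was then added for 30 min. cAMP was read by HTRF.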

[17] = target: D(2) dopamine receptor (Homo sapiens) (UniProt P14416); assay: Dopamine D2 receptor (DRD2) small molecule antagonists, cell-based qHTS assay (AID 1963595; active = well fitted inhibition curve with a large enough effect in the signal ratio in the repeat runs, with a control signal flat; the % refers to the signal ratio)
Method in brief: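 Human DRD2 antagonist qHTS measuring cAMP by HTRF. The cells are exposed to compound for 10 min, then to NKH477 (200 nM) and quinpirole (12 nM) for 30 min at RT, with Ro20-1724 (0.1 mM) present throughout.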

[18] = cAMP Responsive Elements (CRE) small molecule antagonists, cell-based qHTS assay (AID 1963591; active = well fitted inhibition curve with a large enough effect in the signal ratio in the repeat runs, not every such curve was filed as active; the % refers to the signal ratio)
Method in brief: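 Fluorescence intensity from cleaved LiveBLAzer B/G substrate (2 h, room temperature) quantified CRE-bla activity in HEK 293T cells exposed 3 h to compound with 0.25 uM final NKH477.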

[19] = p53 small molecule agonists, cell-based qHTS assay with human liver microsomes: qHTS cell viability counter screen (AID 1963579); also: nearly all actives have a fitted effect of over 45% in size
Method in brief: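 Metabolic activation used human liver microsomes and NADPH, both 0.5 mg/mL final, over 16 hours at 37 C on p53RE-bla cells (4,000/well). Cytotoxicity measured by CellTiter-Glo luminescence, 30 min at room temperature.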

[20] = p53 small molecule agonists, cell-based qHTS assay with rat liver microsomes (AID 1963578)
Method in brief: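 Metabolic activation by rat liver microsomes and NADPH, each 0.5 mg/mL final, added right after compounds to p53RE-bla reporter cells (4,000/well, plated 5 h earlier). 16 h at 37 C, then LiveBLAzer substrate for 2 h at room temperature in the dark; fluorescence read-out.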
% is scaled to controls: 0 for no effect and ±100 for the full control effect.

C=CCn1c(=O)n([C@@H]2O[C@H](CO)[C@@H](O)[C@H]2O)c2nc(N)[nH]c(=O)c21
inactive: Potency [1] | Potency [2] | Potency [3] | outcome [4] | outcome [5] | Potency [6] | Potency [7] | Potency [8] | Potency [9] | Potency [10] | Potency [11] | Potency [12] | Potency [13] | Potency [14] | Potency [15] | Potency [16] | Potency [17]

CNCCC(Oc1ccccc1OC)c1ccccc1 (stereo unspecified)
active: Potency [12] 16.3 µM
inactive: Potency [1] | Potency [2] | Potency [3] | outcome [4] | outcome [5] | Potency [6] | Potency [7] | Potency [11] | Potency [13] | Potency [14] | Potency [18] | Potency [16] | Potency [17]

CC1=NN(c2ccc(C(=O)O)cc2)C(=O)C1
inactive: Potency [1] | Potency [2] | Potency [3] | outcome [4] | outcome [5] | Potency [6] | Potency [19] | Potency [8] | Potency [9] | Potency [11] | Potency [12] | Potency [13] | Potency [14] | Potency [18] | Potency [15] | Potency [16] | Potency [17]

CC(=O)c1cnccn1
inactive: Potency [1] | Potency [2] | Potency [3] | outcome [4] | outcome [5] | Potency [6] | Potency [19] | Potency [7] | Potency [9] | Potency [10] | Potency [11] | Potency [12] | Potency [13] | Potency [14] | Potency [18] | Potency [15] | Potency [16] | Potency [17]

CN(C)c1ccc(C(c2ccccc2)c2ccc(N(C)C)cc2)cc1
inactive: Potency [1] | Potency [2] | Potency [3] | outcome [4] | outcome [5] | Potency [6] | Potency [19] | Potency [7] | Potency [8] | Potency [10] | Potency [13] | Potency [14] | Potency [18] | Potency [16]

O=C(O)c1ccccc1C(=O)Nc1ccc(S(=O)(=O)Nc2nccs2)cc1
inactive: Potency [1] | Potency [2] | Potency [3] | outcome [4] | outcome [5] | Potency [6] | Potency [19] | Potency [8] | Potency [9] | Potency [10] | Potency [11] | Potency [13] | Potency [14] | Potency [18] | Potency [15] | Potency [16] | Potency [17]

Cc1cc(Br)ccc1NC(=O)CCl
active: Potency [1] 30.6 µM | Potency [2] 13.7 µM
inactive: Potency [3] | outcome [4] | outcome [5] | Potency [6] | Potency [19] | Potency [7] | Potency [10] | Potency [11] | Potency [12] | Potency [13] | Potency [15] | Potency [16] | Potency [17]

CCOC(=O)C1=NOC(c2ccccc2)(c2ccccc2)C1
inactive: Potency [1] | Potency [2] | Potency [3] | outcome [4] | outcome [5] | Potency [20] | Potency [19] | Potency [7] | Potency [8] | Potency [9] | Potency [10] | Potency [11] | Potency [13] | Potency [14] | Potency [15] | Potency [16] | Potency [17]

C=CC(=O)OCC(O)COc1ccccc1 (stereo unspecified)
active: Potency [1] 61.1 µM | Potency [2] 68.6 µM
inactive: Potency [3] | outcome [4] | outcome [5] | Potency [20] | Potency [19] | Potency [7] | Potency [8] | Potency [10] | Potency [11] | Potency [12] | Potency [13] | Potency [15] | Potency [16] | Potency [17]

Cc1cc(C(=O)O)ccc1[N+](=O)[O-]
inactive: Potency [1] | Potency [2] | Potency [3] | outcome [4] | outcome [5] | Potency [20] | Potency [19] | Potency [7] | Potency [8] | Potency [9] | Potency [10] | Potency [11] | Potency [13] | Potency [18] | Potency [16] | Potency [17]

OCC(O)[C@@H](O)[C@H](O)[C@H](O)CO[C@H]1O[C@H](CO)[C@@H](O)[C@H](O)[C@H]1O (stereo partly specified)
inactive: Potency [1] | Potency [2] | Potency [3] | outcome [4] | outcome [5] | Potency [20] | Potency [19] | Potency [7] | Potency [8] | Potency [10] | Potency [12] | Potency [13] | Potency [14] | Potency [18] | Potency [16] | Potency [17]

C[C@]12CCC(=O)C=C1CC[C@@H]1[C@@H]2CC[C@@]2(C)[C@H]1CC[C@]2(O)C(=O)CO
inactive: Potency [1] | Potency [2] | Potency [3] | outcome [4] | outcome [5] | Potency [20] | Potency [19] | Potency [7] | Potency [8] | Potency [9] | Potency [10] | Potency [11] | Potency [12] | Potency [13] | Potency [15] | Potency [16]

O=C(CCN1CCN2CCCC2C1)N1c2ccccc2Sc2ccc(Cl)cc21 (stereo unspecified)
inactive: activity change, negative = cytotoxicity [1] -13.5% [at 19 µM] | activity, positive = activation [2] -8.3% [at 19 µM] | activity change [3] 0.23% [at 11.8 µM, active compounds read high] | activation [4] -1.39% [at 15.8 µM] | activation [5] 0.367% [at 11.8 µM] | activation [20] 1.06% [at 13.6 µM] | activity change, negative = cytotoxicity [19] -1.69% [at 13.5 µM] | activity change, negative = cytotoxicity [7] 2.61% [at 13.5 µM] | activity change, negative = cytotoxicity [8] -8.91% [at 13.5 µM] | activation [9] -0.768% [at 13.5 µM] | activation [11] -9.57% [at 15.9 µM] | activation [13] 0.0294% [at 15.8 µM] | activation [14] 0.0795% [at 19 µM] | activity change, negative = inhibition [15] 0.603% [at 19 µM] | activity change, negative = inhibition [17] -8.25% [at 18.9 µM]
active: Potency [10] 8.94 µM

COc1cc(CNC(=O)CCCC/C=C/C(C)C)ccc1O
inactive: Potency [1] | Potency [2] | Potency [3] | outcome [4] | outcome [5] | Potency [20] | Potency [19] | Potency [7] | Potency [8] | Potency [9] | Potency [14] | Potency [18] | Potency [15] | Potency [16] | Potency [17]

FC(F)(F)c1ccc(Cl)cc1Cl
inactive: Potency [1] | Potency [2] | Potency [3] | outcome [4] | outcome [5] | Potency [20] | Potency [19] | Potency [7] | Potency [8] | Potency [9] | Potency [11] | Potency [12] | Potency [13] | Potency [14] | Potency [18] | Potency [16] | Potency [17]
